Assay outcomes from PubChem.
Shown are actives, neighbours in structure and some others; about 2.7% of the full set was active somewhere.
ERG-DNA inh: ERG Ets/DNA interaction inhibition | 0.028% of 370,000 active | P11308 | fluorescence polarization, His-ERG Ets domain / labelled DNA | Potency, µM (top dose mostly 76.9 µM), for the others: at the top dose FP activity, negative = inhibition, usual class: inhibitors; active means well fitted inhibition curve with a large enough effect in the polarisation, with a control signal flat; inconclusive means small, poorly fitted or top-dose-only effect, or effect the other way, or a change in a side signal; inactive means no such curve, though single readings can be large or run the other way; the % refers to the polarisation;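 further: polarization taken with two DNA probes labelled with fluorescein and Texas red; potency means the concentration at half of the fitted maximal effect; % of control where 0% means no effect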
Target sequence (P11308 whole entry, looked up, the tested form may be a part): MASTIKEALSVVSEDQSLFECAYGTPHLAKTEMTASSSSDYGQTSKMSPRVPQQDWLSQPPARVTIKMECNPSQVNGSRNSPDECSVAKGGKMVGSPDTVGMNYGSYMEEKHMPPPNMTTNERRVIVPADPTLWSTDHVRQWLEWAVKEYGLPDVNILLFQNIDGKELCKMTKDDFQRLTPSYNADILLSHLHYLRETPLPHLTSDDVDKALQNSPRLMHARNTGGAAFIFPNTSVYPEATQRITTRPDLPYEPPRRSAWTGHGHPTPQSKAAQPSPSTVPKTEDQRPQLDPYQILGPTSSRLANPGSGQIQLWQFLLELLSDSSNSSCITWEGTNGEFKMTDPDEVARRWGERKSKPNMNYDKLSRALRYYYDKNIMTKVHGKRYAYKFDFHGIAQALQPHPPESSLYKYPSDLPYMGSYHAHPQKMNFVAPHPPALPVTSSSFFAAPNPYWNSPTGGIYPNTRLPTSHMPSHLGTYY
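His-tagged ERG Ets domain (1 uM in the protein solution; 300mM KCl, 50mM Tris-HCl, 1mM EDTA, 1mM DTT, pH 7.5) received compound, then a probe mix of 5 nM fluorescein-DNA and 100nM Texas-615-DNA. Fluorescence polarization was read for both dyes.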
ALOX12 inh: ALOX12 (human) lipoxygenase inhibition; P18054; purified 12hLO, xylenol orange hydroperoxide absorbance; Potency, µM (top dose mostly 108 µM), inactives show at the top dose activity change, negative = inhibition, actives largely listed as inhibitors; 1.1% of 580,000 active; AID 1671190; further: potency means the concentration at half of the fitted maximal effect; on the % scale 0 is the no-effect control and ±100 the full control effect
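Purified human 12hLO (150 nM final) in 25 mM Hepes, 0.01% Triton X-100, pH 7.0 was preincubated 15 min at room temperature with compound. Then 40 uM arachidonic acid was added, 30 min. Hydroperoxide was read by Fe-XO absorbance ratio 573/405 nm.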
Nrf2 ARE act: Nrf2 pathway activation. AREc32 ARE-luciferase reporter (MCF7-derived line), luminescence, 24 h. Potency, µM (highest dose often 46.1 µM), for the others: at the top dose activation, most hits filed as activators. 0.31% of 410,000 active. AID 624171; further: potency means the concentration at half of the fitted maximal effect; % of control where 0% means no effect; nearly all actives have a fitted effect of over 65% in size
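Each well held 1000 AREc32 cells, which were incubated with compound for 24 hr at 37 deg C after overnight attachment, and ARE reporter activity was quantified by firefly luciferase luminescence.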
Nrf2 block: blocks Nrf2 signaling. Potency, µM (doses to about 46 µM), inactives show at the highest dose activity change, negative = inhibition, hits mostly inhibitors. AID 504444. A549 ARE-Fluc reporter, luciferase luminescence, 18-24 h. 2.1% of 360,000 active; further: potency means the concentration at half of the fitted maximal effect; on the % scale 0 is the no-effect control and ±100 the full control effect; nearly all actives have a fitted effect of over 60% in size
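A549 ARE_Fluc cells, 5000/well, 5% FBS OPTI-MEM; compounds in dose-response, 18-24 h at 37 °C/5% CO2; CellTiter-Fluor viability read (Ex 405/Em 525), then BugLite luciferase luminescence = Nrf2 activity.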
A549 tox: A549 cytotoxicity, counter-screen for Nrf2 inhibitors; A549 ARE-Fluc cells, CellTiter-Fluor viability, 18-24 h; Potency, µM (highest dose often 46 µM), without a hit: at the top dose activity change, negative = cytotoxicity, most hits filed as inhibitors; 0.16% of 390,000 active; AID 504648; further: potency means the concentration at half of the fitted maximal effect; on the % scale 0 is the no-effect control and ±100 the full control effect
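A549 ARE-Fluc cells in 5% FBS OPTI-MEM, 5000 cells/well, rested 2 h then exposed to compounds in concentration-response for 18-24 h at 37 °C. Viability by CellTiter-Fluor fluorescence (Ex 405/Em 525) after 30 min; luciferase luminescence (BugLite, 15 min, RT) read afterwards.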
LDHA block: inhibitors of human lactate dehydrogenase A; purified LDHA, NADH/diaphorase-resazurin fluorescence; active compounds read low; activity change, % (values are at about 110 or 230 µM); 0.15% of 480,000 active; AID 1347041; in the data active means activity change below about -30%; inconclusive means mostly about -25% to -30%;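 further: plate controls were DMSO wells for no effect and wells without enzyme for full effect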
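Resorufin fluorescence (ex540/em590), read at 0 and 20 min after diaphorase/resazurin addition, reports the NADH left after a 5 min room-temperature reaction of 2 nM human LDH5 with 0.06 mM NADH and 0.2 mM pyruvate.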
Starred values were filed as active, the others as inactive; ? = inconclusive; nt = no result given; [ ] = remark or other dose. Unless noted, the call rests on the fitted dose curve; in most records, active means well fitted curve in the direction sought with a large enough effect; inconclusive means small, poorly fitted or top-dose-only effect, or another doubt; inactive means no such curve, though single readings can be large; an effect the other way counts as inactive or inconclusive.

SMILES	ERG-DNA inh	ALOX12 inh	Nrf2 ARE act	Nrf2 block	A549 tox	LDHA block
Cc1ccc(-c2csc(NC(=S)NC(=O)/C=C/c3ccco3)n2)cc1	-2.2%	-27.7%	27.0%	nt	?	0.2
Cc1cccc(CCNC(=O)c2cc3ccccn3n2)c1	0.7%	-22.9%	0.6%	?	3.3%	-12.8
COc1ccc2[nH]cc(C(C(=O)O)N3CCCC3)c2c1 (configuration not stated)	nt	?	nt	nt	nt	4.9
Cc1ccnc(Nc2nc(-c3ccc(F)c(C)c3)cs2)c1	nt	?	nt	nt	nt	-7.2
Cc1oc(-c2ccccc2)nc1CC(=O)NCC1(N(C)C)CCCCCC1	nt	18.5%	nt	nt	nt	-8.4
Cc1ccc(C2=NC(C(F)(F)F)(C(F)(F)F)c3c(n(-c4ccc(F)cc4)c(=O)[nH]c3=O)N2)cc1	nt	8.8%	0.2%	20.6µM*	-13.0%	-4.6
O=C(c1ccc(CSc2nc3ccncc3[nH]2)cc1)N1CCN(c2cccc(Cl)c2)CC1	-8.7%	0.5%	-3.4%	20.6µM*	-25.9%	0.0
COc1ccc(/C=C(/NC(=O)c2ccccc2)c2nc3ccccc3[nH]2)cc1OC	5.0%	0.0%	2.6%	3.6%	-2.7%	-4.1
O=C(NCCc1ccco1)c1nnc(C(=O)Nc2cccc(Cl)c2)s1	nt	-22.5%	nt	nt	nt	-0.5
O=C(CCC(=O)c1cccs1)NCCC(=O)Nc1ccc(F)c(Cl)c1	nt	50.1µM*	nt	nt	nt	-8.2
COc1ccc(-c2csc(CCn3nc(C)c4c(C(F)(F)F)cc(=O)[nH]c43)n2)cc1	nt	17.8µM*	nt	nt	nt	1.9
CC(Oc1ccc(Cl)cc1)C(=O)NNC(=S)NC(=O)c1ccco1 (configuration not stated)	-9.0%	44.7µM*	-0.6%	?	-7.0%	-12.3
CCOc1ccccc1NC(=O)C(=O)c1c[nH]c2c(CC)cccc12	nt	?	nt	nt	nt	-36.2*
CCc1ccc(S(=O)(=O)/N=C2\C=C(Nc3cccc(C(=O)O)c3)C(=O)c3ccccc32)cc1	16.4%	-16.2%	-2.6%	20.6µM*	?	46.5
Cc1noc(/C=C\c2ccc(S(=O)(=O)N3CCN(C4CCCCC4)CC3)cc2)c1NC(=O)C1CC1	nt	-11.7%	nt	nt	nt	-0.2
O=[N+]([O-])c1ccccc1-c1ccc(/C=N/O)o1	nt	-27.9%	nt	nt	nt	11.0
COc1ccc(NC(=O)c2sc3ncnc(N(C)c4ccccc4)c3c2C)cc1Cl	nt	-5.7%	nt	nt	nt	8.9
Cc1ccc(-n2[nH]c(CSc3nnnn3-c3ccccc3)cc2=O)cc1	nt	50.1µM*	nt	nt	nt	-0.6
CC1CCCCN1c1nc2nnnn2c2sc3c(c12)CCN(Cc1ccccc1)C3 (configuration not stated)	nt	-23.8%	nt	nt	nt	13.0
Cc1ccc(C2NC(=O)N(CC(=O)Nc3ccc(C(F)(F)F)cc3)C3=C2C(=O)OC3)cc1 (configuration not stated)	nt	10µM*	nt	nt	nt	nt
COc1cccc2c1C(=O)c1c(O)c3c(c(O)c1C2=O)CC(O)(C(C)=O)CC3OC1CC(O)C(O)C(C)O1 (configuration not stated)	2.51µM*	2.6%	2.7%	10.3µM*	?	29.4
CC1=C(C)CC(C(=O)Nc2ccc(C(=O)NCc3cccnc3)cc2)C(C(=O)O)C1 (configuration not stated)	nt	-39.3%	nt	nt	nt	1.2
Cc1ccc(NC(=O)C(C#N)=C2CCC(C(C)(C)C)CC2)cc1 (configuration not stated)	nt	-5.4%	nt	nt	nt	-0.9
Cc1ccc(F)cc1C(=O)Nc1nc(C)c(C)s1	nt	-26.3%	nt	nt	nt	4.7
CC(C)(C)c1nnc2sc(-c3cc4ccccc4[nH]3)nn12	nt	?	nt	nt	nt	0.3
COc1ccc(CNC(=O)CN2C(=O)C(c3ccccc3)Oc3cccnc32)cc1 (configuration not stated)	6.0%	24.3%	2.0%	23.1µM*	?	1.5
Cc1ccc(-c2[nH]c(=S)[nH]c(=O)c2C#N)cc1	1.6%	15.8µM*	0.1%	18.4%	4.4%	1.7
COCCN(C(=O)c1ccco1)c1nc(-c2ccccc2)cs1	3.1%	2.2%	10µM*	?	-0.3%	1.4
